Experimental findings from paper PMC5540273 (PLoS ONE, 2017) are described below.

Some test systems named below: MELK; MERTK; MET; MKK7; MKNK1; MKNK2.
Common to all, as to conditions: concentration: 1 μM, replicates: in singlicate; n = 1
For a further test, the system named is T1, MEK5.
T1 construct: gene MAP2K5

A further test deals with T2, MEK6.
T2 construct: gene MAP2K6

The next test relates to T3, MINK.
T3 construct: gene MINK1

The test system of a further test is T4, MLCK.
T4 construct: gene MYLK3
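Also: KINOMEscan kinase panel screen.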

Consider `O=C(Nc1n[nH]c2cc(-c3ccoc3)ccc12)C1CC1` [SB-738481], for which the “%Inh” value with MEK5 worked out at 45%; in the test with MEK6, 0%; in the test on MELK it was 0%; in the test with MERTK, 0%; in the test on MET, 0%; in the test with MINK, 44%. Further, the “%Inh” value in the test on MKK7 stood at 0%; in the test with MKNK1, 0%; with MKNK2, 15%; with MLCK, 34%.
For the compound `COc1ccc(-c2coc3ccc(-c4nnc(SCc5ccc(OC)c(C(F)(F)F)c5)o4)cc23)cc1`, the “%Inh” value in the test with MEK5 is listed as 4%; in the test on MEK6 it was 0%; in the test on MELK it was 20%; in the test on MERTK, 11%; in the test on MET, 13%; with MINK, 26%. Moreover, the “%Inh” value in the test on MKK7 is given as 14%; in the test with MKNK1 it was 0%; in the test with MKNK2, 1%; in the test with MLCK, 0%.
As for `c1ccc(-c2cnc3nccnn23)cc1` [AH20685], the “%Inh” value with MEK5, with MEK6, with MELK, in the test with MERTK, with MET and in the test on MINK was 0% throughout. Further, the “%Inh” value in the test on MKK7 is recorded as 0%; in the test on MKNK1, 2%; in the test with MKNK2, 11%; with MLCK, 9%.
Regarding `Cl.c1ccc(-c2ccc3c(Nc4ccc5[nH]ncc5c4)ccnc3c2)nc1` [GW440137], the “%Inh” value was 89% with MEK5; 0% in the test with MEK6; 15% in the test with MELK; 0% in the test on MERTK; 0% in the test on MET; 43% with MINK. The “%Inh” value is 0% in the test with MKK7, 5% with MKNK1, 18% in the test with MKNK2 and 15% in the test on MLCK.
With `COc1cc(Nc2nccc(-c3c(-c4cccc(NC(=O)c5c(F)cccc5F)c4)nn4ccccc34)n2)cc(OC)c1OC` [GSK323521], the “%Inh” value amounted to 79% in the test on MEK5; 3% with MEK6; 3% in the test with MELK; 59% with MERTK; 58% in the test on MET; 8% in the test on MINK. Also, the “%Inh” value in the test with MKK7 is listed as 32%; in the test on MKNK1 it was 7%; in the test on MKNK2, 22%; in the test with MLCK, 9%.
`COCCOCCOc1cc2ncc3c4ccc(C#N)cc4[nH]c3c2cc1OC`: the “%Inh” value in the test with MEK5 is on record as 100%; in the test with MEK6, 0%; with MELK, 54%; in the test on MERTK, 0%; with MET it was 10%; in the test on MINK, 90.9%. Further, the “%Inh” value was 0% in the test with MKK7, 95.4% with MKNK1, 99.7% in the test with MKNK2 and 95.8% with MLCK.
Turning to `Cc1ccc(C(=O)N2CC[C@@H](O)C2)cc1-n1c(C)cc(OCc2ccc(F)cc2F)c(Br)c1=O`, the “%Inh” value in the test on MEK5, in the test on MEK6, in the test with MELK, with MERTK, in the test with MET and in the test with MINK was 0% throughout. In addition, the “%Inh” value in the test with MKK7, with MKNK1, in the test with MKNK2 and with MLCK was 0% each time.
On to `Cl.Cl.NCC(NCc1ccc(-c2ccnc3[nH]ccc23)s1)c1ccccc1` (centres unmarked) [GSK1321565], for which the “%Inh” value in the test with MEK5 came to 43%; in the test with MEK6, 4%; in the test on MELK, 64%; with MERTK it was 74%; in the test with MET it was 0%; with MINK, 51%. Moreover, the “%Inh” value is reported as 0% in the test on MKK7, 2% in the test with MKNK1, 65% in the test with MKNK2 and 6% with MLCK.
As to `Cl.c1ccc(-c2ccc3c(Nc4ccc5[nH]ccc5c4)ccnc3c2)nc1` [GW440138], the “%Inh” value in the test on MEK5 was 83%; in the test with MEK6, 0%; in the test with MELK it was 0%; in the test with MERTK it was 34%; with MET, 0%; in the test on MINK, 75%. Further, the “%Inh” value turned out to be 0% in the test with MKK7, 2% with MKNK1, 0% in the test on MKNK2 and 0% in the test on MLCK.
For `Cl.Cl.NCC(C(=O)Nc1cc(Br)c(-c2ccnc3[nH]ccc23)s1)c1ccccc1` (centres unmarked) [GSK1269851], the “%Inh” value with MEK5 was found to be 20%; in the test on MEK6 it was 0%; with MELK, 45%; in the test with MERTK it was 19%; in the test with MET, 0%; in the test on MINK, 8%. For the same compound, the “%Inh” value is on record as 0% in the test on MKK7, 13% in the test with MKNK1, 99.1% in the test on MKNK2 and 98.7% with MLCK.
As to `Cn1cc(-c2[nH]c3cc(NC(=O)[C@H](N)C4CCCCC4)cc4c3c2C=NNC4=O)cn1`, the “%Inh” value was found to be 100% in the test on MEK5; 3% in the test with MEK6; 60% in the test with MELK; 95.1% in the test on MERTK; 5% with MET; 96.5% with MINK. Also, the “%Inh” value in the test with MKK7 is 0%; in the test with MKNK1, 100%; in the test on MKNK2 it was 100%; in the test on MLCK, 84%.
